Test results as given in PubChem BioAssay (NCATS).
Records with an inconclusive call do not appear. Calls come from the whole dose curve; as a rule, active = well fitted curve in either direction with a large enough effect (not every such curve was filed as active); inconclusive = small, poorly fitted or top-dose-only effect, or another doubt; inactive = flat fitted curve, though single readings scatter.

Assay: NFAT Signaling Pathway (AID 444)
Details: Jurkat NFAT-bla M1, carbachol, beta-lactamase ratio, 5 h; at 17.2 µM (top of the series) unless noted
From the text: NCGC Assay Overview: The nuclear factor of activated T cells (NFAT) family of transcription factors has been found primarily in most immune system cells and some other non-immune cells. NFAT plays the immunomodulatory role, primarily in T-cell activation and differentiation. NFAT target genes are also involved in the regulation of apoptosis and differentiation in non-immune cell types. The NFAT sequence was engineered to the upstream of the ?-lactamase reporter gene and transfected into Jurkat cells with co-transfection of muscarinic receptor1 [provided by Invitrogen Corp]. When an extracellular stimulus, such as carbachol, binds to the GPCR M1 receptor, it stimulates a signaling cascade that activates NFAT response element and ?-lactamase expression by phosphorylating the NFAT binding protein. This cell based ?-lactamase reporter gene assay can accurately monitor any changes occurring along the NFAT pathway, and can be used for screening small molecule inhibitor or activator upon activation by carbachol EC50 concentration. A small molecular library were screened in a titration series resulting in AC50s (can be either IC50s or EC50s).
NCGC Assay Protocol Summary: The cells were prepared in RPMI 1640 medium containing 0.1% dialyzed FBS and 25 mM HEPES at 1.6 x 10^6cell/ml. The assay was performed in 1536-well plate format as follows: 5 ul of cell preparation 23 nl of compounds 1ul of carbachol (final concentration 1 uM) Briefly centrifuge the plates and incubate at 37 °C for 5 hours 1 ul of CCF4 dye mixture Incubate the plates at RT for 1 hour Read the plate in EnVision plate reader (Ex= 405nm, and Em1=460nm and Em2=530nm). The %Activity was determined from the ratio of 460nm/530nm. Data normalization and AC50 calculations were accomplished using GeneData software.
% is set by controls: 0 for no effect and ±100 for the full control effect.

Activity change, negative = inhibition, inactive:
CN(C)c1nc2sc3c(c2c(=O)n1C)CC(C)(C)OC3 -2.36%, CCOC(=O)NC(Nc1cc(C)on1)(C(F)(F)F)C(F)(F)F -2.55%, CCCCOc1ccc(CN(C)c2ncnc(N)n2)cc1 -11.6%, CCC(=O)Nc1cccc(-c2nnc(SCC(=O)NCc3ccco3)n2C)c1 6.34%, Cc1ccc(S(=O)(=O)NCC(=O)OCN2C(=O)c3ccccc3C2=O)cc1 -25.1%, CCNc1sc(C(=O)c2cccs2)c(N)c1C#N 20.9%, CN1CCN(c2c3c(c(C#N)c4nc5ccccc5n24)CCCC3)CC1 0.538%, CCNC(=O)N(C(=O)NCC)n1c(C)nnc1C -11.9%, CC1(C)CC(=O)C=C(N=CC2=C(O)CC(C)(C)CC2=O)C1 -11.2%, Nc1ncnc2c1ncn2[C@@H]1O[C@@H](COP(=O)(O)OP(=O)(O)OP(=O)(O)OP(=O)(O)OC[C@@H]2O[C@@H](n3cnc4c(N)ncnc43)[C@@H](O)[C@H]2O)[C@H](O)[C@@H]1O -0.343% [at 38 µM], CCOc1ccc2nc(NC(NC(=O)CC)(C(=O)OC)C(F)(F)F)sc2c1 (stereo not given) 8.42%, CCCC1Cc2c(sc3nc(SC)nc(N)c23)CO1 (stereo not given) -10.7%, CCCC(C)n1[nH]c(=O)cc1N (stereo not given) 8.48%, CC(C)C1Cc2c(C#N)c(N)n(C)c(=S)c2CO1 (stereo not given) -23.6%, O=C(O)C1[C@H]2C(=O)N(Cc3cccs3)C[C@]23C=C[C@H]1O3 (stereo not given in full) -3.3%, CSc1nncc(=O)[nH]1 0.69%, COc1ccccc1-n1c(N)c(C(=O)NCC2CCCO2)c2nc3ccccc3nc21 (stereo not given) 21.4%, Cc1cn2c(-c3ccncc3)nnc2s1 1.86%, Cc1nn(-c2ccccc2)c2c1C(=O)NC(=O)C(C)(C)C2 0.783%, C/C(=N\O)C(=O)NCCCNCCCN(C)C -0.0528%, CCOC(=O)CSc1nnc(C)c(=O)[nH]1 -0.387%, CCc1nc2n[nH]c(N)c2c2c1CCCC2 1.69%, COc1cccc(C2/C(=C(/O)c3ccc(C)cc3)C(=O)C(=O)N2Cc2ccco2)c1 (stereo not given) -8.9%, COc1ccc(N(CN2C(=O)C3C4C=CC(C4)C3C2=O)C(=O)c2ccco2)cc1 (stereo not given) 12.6%, O=C(CCN1CCc2ccccc21)c1ccc2c(c1)OCCO2 -15.2%, COc1ccc(C2C(C#N)=C(N)Oc3n[nH]c(C)c32)cc1CSc1ccccn1 (stereo not given) 13.4%, Cc1cc(=O)n2[nH]cnc2n1 10.4%, Cc1nc(NCc2ccccc2)c(C(N)=O)c2c1COC(C)(C)C2 9.09%, CC(C)c1cc(NCCCN2CCOCC2)n2c(nc3ccccc32)c1C#N -9.44%, CCCCCC[C@@H]([C@H](C)O)n1cnc2c(N)ncnc21 -4.53% [at 38 µM], Cc1ccc(-n2ncc3c(NCCCOC(C)C)ncnc32)c(C)c1 25.7%, Cn1c(=NCC(O)COc2ccccc2)sc2ccccc21 (stereo not given) -13.4%, Cc1cc(C)c(NC(=O)OCCN2CCOCC2)c(C)c1 -5.81%, CC[C@]1([C@H]2O[C@@H]([C@@H]3O[C@](O)(CO)[C@@H](C)C[C@H]3C)C[C@H]2C)CC[C@@H]([C@]2(C)CC[C@@]3(C[C@@H](O)[C@@H](C)[C@@H]([C@H](C)[C@H](OC)[C@H](C)C(=O)O)O3)O2)O1 20.4%, Cn1ncc2nc[nH]c(=O)c21 -1.7%, Cn1nnnc1-c1cc(Br)ccc1NC(=O)c1ccccc1 -1.05%, CCC(NC(=O)Nc1nccs1)(C(F)(F)F)C(F)(F)F -12.7%, COc1cc(-c2nn3c(-c4ccccn4)nnc3s2)cc(OC)c1OC 10.9%, CCCc1nnc(SCc2ccc(OCC)cc2)n1N 7.42%, COCc1n[nH]c(=S)n1-c1cccc2ccccc12 1.36%
